SNCA viab count – cell viability loss counter-screen. 150,000 tested, 0.12% active. HEK-293-SNCA-luc viability, GF-AFC fluorescence, 24 h. Potency, µM (titrated, usually from 57.1 µM), hits mostly cytotoxic; note: nearly all actives have a fitted effect of over 30% in size
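Cytotoxicity counterscreen: after 24 h compound treatment of genome-edited SNCA-luciferase HEK-293 cells, live-cell protease substrate GF-AFC read by fluorescence after 30 min; activity scaled between DMSO (0%) and medium-only (-100%), curves Hill-fitted.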
SNCA expr inhib – inhibitors of alpha-synuclein (SNCA) gene expression; 140,000 tested, 0.17% active; HEK-293 SNCA-luciferase knock-in, luminescence, 24 h; Potency, µM (series often up to 57.2 µM), most hits filed as inhibitors; AID 1671194; note: nearly all actives have a fitted effect of over 45% in size
HEK293 tox – kills HEK 293 cells | HEK 293 viability, ATP luminescence (CellTiter-Glo), 48-72 h | Potency, µM (highest dose often 115 µM), hits mostly inhibitors | 94,000 tested, 6.6% active | AID 1345083; note: nearly all actives have a fitted effect of over 60% in size
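Cytotoxicity was scored by loss of ATP-coupled luminescence (CellTiter-Glo) in HEK 293 cells. Compound treatment ran 48 or 72 hr at 37 degree Celsius, 5% CO2, 95% humidity.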
hNpr1 antagonist – antagonists of human natriuretic peptide receptor Npr1 | Potency, µM (doses to about 46.3 µM), hits mostly inhibitors | HEK293 hNpr1 GloSensor cGMP, ANP-stimulated luminescence | 76,000 tested, 1.6% active | P16066; calls by dose curve; note: nearly all actives have a fitted effect of over 60% in size
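Compound pre-incubated 30 min at room temperature on GloSensor-loaded HEK293 cells stably carrying hNpr1 and the pGS-40F cGMP biosensor. Stimulation uses hNppA at 0.1 nM final; luminescence is taken at baseline and 20 min post-agonist.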
NIH3T3 tox – kills NIH 3T3 cells; NIH 3T3 viability, CellTiter-Glo ATP luminescence, 48-72 h; Potency, µM (doses to about 96.7 µM), actives largely listed as inhibitors; 94,000 tested, 4.3% active; note: nearly all actives have a fitted effect of over 55% in size
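Luminescent ATP readout (CellTiter-Glo, 10 min RT) after 48 or 72 hr compound exposure of NIH 3T3 cells seeded at 400 cells/well in 1536-well format; quantitative HTS.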
FLuc inh – Photinus pyralis luciferase inhibition; purified P. pyralis luciferase, luminescence, biochemical; Potency, µM (highest dose often 115 µM), hits mostly inhibitors; 76,000 tested, 2.5% active; note: nearly all actives have a fitted effect of over 65% in size
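Inhibitors were tested against purified firefly luciferase in a biochemical, low-substrate format (both substrates at 10uM) and luminescence measured with a CCD imager.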
NPR1 antag cnf – hNpr1 antagonism, confirmation assay; shares compounds with hNpr1 antagonist; HEK293 hNpr1 cGMP GloSensor luminescence, ANP-stimulated; Potency, µM (doses to about 57.6 µM), usual class: inhibitors; 1,400 tested, 76% active; AID 1347044; calls by dose curve; note: nearly all actives have a fitted effect of over 70% in size
Npr2 selectivity – antagonizes human Npr2, subtype selectivity check | shares compounds with hNpr1 antagonist | HEK293 hNpr2 GloSensor cGMP luminescence, CNP-stimulated | Potency, µM (series often up to 57.6 µM), most hits filed as inhibitors | 1,400 tested, 67% active | AID 1347046; calls by dose curve; note: nearly all actives have a fitted effect of over 70% in size
FLuc inh counter – counter-screen for Npr1 antagonists: firefly luciferase inhibitors; shares compounds with hNpr1 antagonist; purified FLuc enzyme, luminescence, Km substrate; Potency, µM (highest dose often 57.6 µM), actives largely listed as inhibitors; 1,400 tested, 0.7% active; AID 1347047
GloSensor cGMP – counter-screen for Npr1 antagonists: GloSensor control cell line; shares compounds with hNpr1 antagonist; HEK293 GloSensor cGMP, SNP-stimulated, luminescence; Potency, µM (top dose mostly 57.6 µM), hits mostly inhibitors; 1,400 tested, 69% active; calls by dose curve; note: nearly all actives have a fitted effect of over 70% in size
Each line names hits and unclear results; the compound was inactive in the other large screens (follow-up assays come after a bar, where shown). Compounds with a hit are over-represented: about 7.2% of the library has one in this group of screens. Unless noted, calls come from the whole dose curve; as a rule, active = well fitted curve in the direction sought with a large enough effect; inconclusive = small, poorly fitted or top-dose-only effect, or another doubt; inactive = no such curve, though single readings can be large; an effect the other way counts as inactive or inconclusive.

CC(C)C1=NOC2(CCN(Cc3ccc(C(F)(F)F)cc3)CC2)C1	SNCA expr inhib inconclusive, HEK293 tox inconclusive, hNpr1 antagonist 11.2µM, NIH3T3 tox inconclusive | NPR1 antag cnf 25µM | Npr2 selectivity 31.4µM | FLuc inh counter inactive | GloSensor cGMP 19.8µM
CCn1nccc1C(=O)N1CCC2(CC1)CN(C1CCC1)CC2COC (configuration not stated)	none (no result: hNpr1 antagonist, FLuc inh)
O=C(CCCc1c[nH]c2ccccc12)N1CCC(c2noc(COc3ccc(F)cc3)n2)CC1	SNCA viab count inconclusive, SNCA expr inhib inconclusive, HEK293 tox inconclusive, hNpr1 antagonist 11.2µM, NIH3T3 tox inconclusive | NPR1 antag cnf 21.7µM | Npr2 selectivity 24.3µM | FLuc inh counter inactive | GloSensor cGMP 17.2µM
COc1ccc(CN2CC3(CCN(C(=O)Nc4cccc(C(F)(F)F)c4)CC3)C2=O)cc1	HEK293 tox inconclusive, hNpr1 antagonist 16µM, NIH3T3 tox inconclusive | NPR1 antag cnf inconclusive | Npr2 selectivity inconclusive | FLuc inh counter inactive | GloSensor cGMP inconclusive
O=C(c1ccc(F)cc1Cl)N1CCC(n2cc(-c3nc(C4CC4)no3)nn2)C1 (configuration not stated)	HEK293 tox inconclusive, hNpr1 antagonist 16µM, NIH3T3 tox inconclusive | NPR1 antag cnf 27µM | Npr2 selectivity inconclusive | FLuc inh counter inactive | GloSensor cGMP inconclusive
COCc1nnc2n1CCC(NC(=O)CCc1ccc(OC)cc1)CC2 (configuration not stated)	none
Cc1ccccc1CC(=O)NCc1nnc2cc(-c3nc(C4CC4)no3)ccn12	SNCA viab count inconclusive
Cn1cc(CC(=O)N2CCCc3ncc(C(=O)N4CCC(c5ccccc5)CC4)cc32)c2ccccc21	SNCA viab count inconclusive, SNCA expr inhib inconclusive, HEK293 tox 40µM, hNpr1 antagonist 16µM, NIH3T3 tox inconclusive | NPR1 antag cnf 22µM | Npr2 selectivity 22µM | FLuc inh counter inactive | GloSensor cGMP 19µM
Cc1nn2c(c1-c1ccccc1OCc1ccccc1)N(CC1CC1)CCC2	SNCA viab count 10µM, SNCA expr inhib inconclusive, HEK293 tox inconclusive, hNpr1 antagonist 7.08µM, NIH3T3 tox inconclusive | NPR1 antag cnf 6.27µM | Npr2 selectivity 31.4µM | FLuc inh counter inactive | GloSensor cGMP 5.59µM
COc1ccc(CCC(=O)N2CCc3c([nH]c4ccccc34)C2c2ccc(F)cc2)cc1 (configuration not stated)	none (no result: HEK293 tox, hNpr1 antagonist, NIH3T3 tox, FLuc inh)
Cc1ccc2nc(C3CCN(Cc4ccc(C#N)cc4)CC3)[nH]c(=O)c2c1	HEK293 tox inconclusive, hNpr1 antagonist inconclusive, NIH3T3 tox inconclusive | NPR1 antag cnf 17.2µM | Npr2 selectivity inconclusive | FLuc inh counter inactive | GloSensor cGMP 17.2µM
Cc1ccc(-c2noc([C@@H]3Cc4nc[nH]c4CN3C(=O)NC3CCCCC3)n2)cc1	SNCA expr inhib inconclusive, NIH3T3 tox inconclusive
CC(=O)N1Cc2ccccc2CC2(CCN(CCc3ccccc3)C2)C1 (configuration not stated)	HEK293 tox inconclusive (no result: hNpr1 antagonist, FLuc inh)
COC(=O)CCNC(=O)C1CN(S(=O)(=O)c2cccs2)CC12CCCCC2 (configuration not stated)	none
Cn1ncc2c(C(=O)N3CCCCC3)cc(-c3ccccc3C(F)(F)F)nc21	HEK293 tox inconclusive (no result: SNCA viab count, SNCA expr inhib, hNpr1 antagonist, FLuc inh)
COc1nccc(N2CCC(CC(=O)NCc3ccc(F)c(Cl)c3)CC2)n1	HEK293 tox inconclusive, hNpr1 antagonist 11.2µM, NIH3T3 tox inconclusive | NPR1 antag cnf 24.3µM | Npr2 selectivity 21.7µM | FLuc inh counter inactive | GloSensor cGMP 24.3µM
COc1ccccc1-c1ccc2ncn(C3CC3)c(=O)c2n1	NIH3T3 tox inconclusive
COC(=O)C1CCN(C(=O)CC[C@H]2CNC(=O)[C@@H]3[C@@H](CCN3C(C)C)N2C)CC1	none
O=C(Nc1ccc(Cl)cc1Cl)c1ccc2cc[nH]c2n1	none (no result: hNpr1 antagonist, FLuc inh) | NPR1 antag cnf 1.7µM | Npr2 selectivity 2.7µM | FLuc inh counter 0.15µM | GloSensor cGMP 2.4µM
Cc1ccc2nc(C3CCCN(Cc4cccc(-c5ccc(F)cc5F)c4)C3)[nH]c(=O)c2c1 (configuration not stated)	SNCA expr inhib inconclusive, HEK293 tox inconclusive, NIH3T3 tox inconclusive
CC(C)c1ccc(NC(=O)C2CCN(c3cc(C(F)(F)F)ncn3)CC2)cc1	HEK293 tox inconclusive, hNpr1 antagonist 7.08µM, NIH3T3 tox inconclusive | NPR1 antag cnf 7.69µM | Npr2 selectivity 8.62µM | FLuc inh counter inactive | GloSensor cGMP 4.85µM
CC(=O)N1CCCC(C(=O)N2CCC(Cc3noc(C)n3)CC2)C1 (configuration not stated)	none
O=C(NCc1ccc(N2CCCC2)cc1)C1CCCN(c2cnn(Cc3ccccc3)c(=O)c2)C1 (configuration not stated)	HEK293 tox inconclusive, hNpr1 antagonist inconclusive, NIH3T3 tox inconclusive | NPR1 antag cnf inconclusive | Npr2 selectivity inconclusive | FLuc inh counter inactive | GloSensor cGMP inconclusive
COCc1nc(C2CCN(C(=O)Cc3c[nH]c4ccccc34)C2)no1 (configuration not stated)	none
O=C1NCc2ccccc2CC12CCCN2Cc1ccc(Cl)s1 (configuration not stated)	HEK293 tox inconclusive, NIH3T3 tox inconclusive (no result: hNpr1 antagonist, FLuc inh)
O=c1c2c(n(Cc3cccnc3)n1-c1ccccc1)CN(CC1CCOC1)CC2 (configuration not stated)	NIH3T3 tox inconclusive
O=C(CN1C(=O)NC(c2ccc(Cl)cc2)C2=C1COC2=O)Nc1ccc(F)c(Cl)c1 (configuration not stated)	SNCA viab count inconclusive, SNCA expr inhib inconclusive, HEK293 tox inconclusive, hNpr1 antagonist inconclusive, NIH3T3 tox 40µM | NPR1 antag cnf inconclusive | Npr2 selectivity inconclusive | FLuc inh counter inactive | GloSensor cGMP inconclusive
O=C(Nc1ccncc1)C1=NO[C@@H]2CN(CCc3ccccc3)C[C@H]12	HEK293 tox inconclusive, hNpr1 antagonist inconclusive, NIH3T3 tox inconclusive | NPR1 antag cnf 39.6µM | Npr2 selectivity inconclusive | FLuc inh counter inactive | GloSensor cGMP 35.3µM
Cc1cccc(NC(=O)N2CCC(c3cc(-c4cccc(C)c4)n[nH]3)CC2)c1	SNCA viab count inconclusive, HEK293 tox inconclusive, NIH3T3 tox inconclusive

Assay outcomes deposited in PubChem BioAssay by National Center for Advancing Translational Sciences (NCATS).
